Laboratory results reported in PubChem BioAssay AID1159506 (National Center for Advancing Translational Sciences (NCATS), 2015).
Whole data set: some 59,000 sequences, median the read-out near -0.00055, cut for the lowest 2% near -2. Many of the other results were omitted from the sample, so the lowest values are more common in it than they were.

Test: Identification of proteins required for the processing of the EWS-FLI1 nascent transcript;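 also: robust z of luciferase light less the median z of siRNAs with the same seed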
Settings: TC32 Ewing sarcoma NR0B1-luc vs CMV-luc (EWS-FLI1 target promoter against control promoter), 48 h; screened at 20 nM (by protocol)
Outline: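 TC32 Ewing sarcoma cells carrying NR0B1-promoter or CMV-promoter luciferase reporters were reverse-transfected with single siRNAs at 20 nM, three per gene genome-wide. Luminescence was read after 48 h and normalized to non-targeting controls.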

Sequence | seed-corrected z-score
UUGAAUUCAUUGCAUGUCC against CTSZ | 0.0627
UUCUCGUGCACUGUCAAAG against SMU1 | -3.77
UAUACGUAAUGAAAGUUUC against SNX7 | 0.211
UCAUGUAAAACUCUCGGCC against PARS2 | -0.0062
ACUGCUUUGACAUCUGGGC against SNF8 | -0.699
AACCUGGUAAGUCUCGAUG against PPP2R2B | -0.459
UCCUUUAGAACUCUCGAUC against WIPF3 | 0.233
AUAGUUGCAGGAAACUUCU against LOC441907 | -2.67
UUUAUUAUGAUCUUCCGAG against PIP | 0.162
UCGUGAUUACGUUAAGUGC against CCNH | 0.304
UCAGCAUCUUCCAUGAUAG against B3GNT4 | -0.437
UAUAUUAGCGGUAACGGUG against RPL15P3 | -2.66
UCUGCUUUCUGUACCCGAC against GATA3-AS1 | -2.32
UUCUAUUUAGGAGAGCUUC against RPS16P10 | -1.32
UUCAUAUACAGCACAAUAC against CD58 | 1.5
UUCGUUAUCUAUUUCCACC against CASC5 | -1.38
UCGGUUGUAUAUGUCAUCC against KIAA0100 | 0.141
UCUGUGAACACCGGCAUGU against NCLN | 2.18
UGAUCGAAAUGAUUUACAC against CD180 | -0.034
UUUUCAUUUACGGAACCCG against SMOC2 | 0.202
UAGUGUACAAGGGUCAGGC against TSPAN17 | 0.12

Sequence | seed-corrected z-score
UGCUCGAAAACAACCUUCU against TPI1 | 0.853
UUGAUAUAAACUCUGACAC against PDE4D | 0.567
UUUCGUUCUUACGAGAUCC against PKHD1L1 | 1.16
UUAUUUAUUCCGUUCAUAU against UBE2V2 | -3.25
UUGUCUAAUGGUAAAGUGC against LDB2 | -0.144
AAUCCCAAAACCUUCUCGC against TPRG1L | -2.07
ACACCUGUGACUAAGACCC against SDR39U1 | -0.296
AUUGCUACUGAUAUAAGCC against DICER1 | -0.452
UGAUUUAAUCUUGCCGCCC against PHLDB1 | 0.669
UAUUGUAAGAAAACCCUUG against GNA13 | 1.07
UUUCUGUCCAGCAUAUGUA against SSU72 | -0.804
UAACCGUUCCCGCAAACAC against TFAP2E | -0.2
AGGUGGAAGAGAAAUAUCU against OR4D11 | -0.264
UUGUAUACAACCUAUCAAC against B4GALT6 | -0.657
UCUGCGACUCCUGUUCUGC against WRBP1 | 0.0575
UACGUUUGCUUUGCGCUCG against NR0B1 | -0.672
UUUGAAAUUUGUCAGGUCU against PQLC2L | -0.634
UCCGAUACCGACAAUAACC against ADAM7 | 0.224
UAAAGGGAACGAAACACCC against HSPA1B | 1.45
UUUCCCAUCCUUAAAGAGC against PTGS1 | -0.201
UACUGUCGAACUUUGCCUG against HEPH | -1.6

Sequence | seed-corrected z-score
AUAUGGUCCUUCUUAUUGC against HSD52 | 0.199
AUCAUAGCAACAGUGCUGC against IGFL1 | -2.6
UCAUCUAAAAUCUCGGUAG against POLE | -2.51
UAGCCGACAAAACAACAUC against HEATR1 | -0.424
UUUCUUUUCGGCUCUAGGG against NKX2-5 | -1.12
UGAUGAACUGGUUAUGAGG against LAPTM5 | 1.26
AACUGAACAUUUAUAGAGC against MTERF2 | 1.28
UUUGGUAGAAAAUUGCAGA against FJX1 | -0.707
ACAGUGGUGAGUUAUCUCA against CDC42 | -2.8
UUUAGAACUGGUUAUUUUC against DEFB116 | 0.117
UUUCGCUAAGCUGCUCUUC against AQP9 | -0.131
UUCUUAGACACGUAGUACC against KAT2B | 0.834
UCUGGAUCUGGUUUGCUGC against ZBTB3 | -1.18
ACUGGUAUUUGACAAGUCC against SGOL2 | -0.0318
UAACCUAUCAUAUUGGUAG against DDX17 | 0.216
AACCAUACUACAGUCAAUC against TIMM17A | 0.0529
UUCGUAUUCAACUGACUGC against TCP11L1 | 1.06
UAUCGGAAAGAUAGCCUGG against PTPN3 | 0.486
UUUGUUACAAGCACCUACU against LOC730179 | 0.536
AAUGAUCACAUCGAUAGUG against SGMS2 | -2.21
UUUUGGUCACUUCAAAUUC against MYDGF | -2.17

Sequence | seed-corrected z-score
UCAUUUUCGACCACCUUUC against WBSCR16 | -0.738
UGAACUCCUUCAAUCCUGC against AHSP | 0.888
UUGCGAACAUUGCCUGUGC against MEP1A | 0.216
UGCAUGAUGAGUGAGGUGC against CYP26B1 | -0.927
UCUUUUAACGACCUCCUGC against SLC35D3 | 0.495
UAGGUAAUAAUUCACAAUG against CCL19 | -0.226
AGAGUUUCUGGUAUAGACC against TAS2R38 | -2.98
UCUCUUCAUACUUAUUAGC against TEX43 | -2.3
AUAUGUUCGACUAUCAUGG against KATNBL1 | -3.24
AAUGAAGGAACCAUUGCCC against IL18BP | 1.21
UCUGGUUCCUCUUUAAGUG against RPL27A | -3.53
UAUUGUAGAUUGAACAGCC against NSMCE2 | 0.561
UACGCUUGAAGUACCGAUG against SLC7A1 | -2.19
AUGAGUACAGACAAGGUCC against DRD1 | -0.626
UUCCGGAUAGCCUACAUCC against USP36 | -0.445
UUGGAGCACUGUAAAGGCC against ZFP14 | 0.456
UGUUGUAGUAGUAACGCAG against LOC390937 | -3.19
UUGACUACGAUGAGCUUGC against ETV3L | 1.16
AAAUAGGCAAGGAAUCUUG against LARP1BP1 | -1.48
UUUCUGGUAAAACUCCUCA against HS1BP3 | 0.892
UAUGGUAAUAGUCCUCCAG against FNDC9 | -0.0743
